From PubChem BioAssay AID1745853 (National Center for Advancing Translational Sciences (NCATS), 2022) come the findings set out here.

Assay in all cases: Primary Screen for Target Class Profiling of Small Molecule Inhibitors of Methyltransferases
The target in experiment [1] is Catechol O-methyltransferase (Homo sapiens) (UniProt P21964). Particulars: purified enzyme, MTase-Glo SAH luminescence; activity change, negative = inhibition: at 40 µM, stronger effect = lower value; outcome: 40 uM. The procedure, abridged:
(§1)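 Each enzyme was assayed with SAM and its substrate. SAH formation detected by MTase-Glo luminescence; single-point 40 uM screen[…].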

Experiment [2] concerns the target Glycine N-methyltransferase (Homo sapiens) (UniProt Q14749). Particulars: purified enzyme, MTase-Glo SAH luminescence; measured here: GNMT inhibition; at 40 µM; stronger effect = lower value. In short, it runs like this: as §1
Experiment [3] concerns the target Guanidinoacetate N-methyltransferase (Homo sapiens) (UniProt Q14353). Particulars: purified enzyme, MTase-Glo SAH luminescence; measured here: GAMT inhibition; at 40 µM; stronger effect = lower value. The procedure, abridged:
as §1

Experiment [4] addresses Histamine N-methyltransferase (Homo sapiens) (UniProt P50135). Particulars: purified enzyme, MTase-Glo SAH luminescence; measured here: HNMT inhibition; at 40 µM; stronger effect = lower value. The procedure, abridged: as §1
The target in experiment [5] is Nicotinamide N-methyltransferase (Homo sapiens) (UniProt P40261). Particulars: purified enzyme, MTase-Glo SAH luminescence; measured here: NNMT inhibition; at 40 µM; stronger effect = lower value. In short, it runs like this:
as §1

Experiment [6] has as its target Phenylethanolamine N-methyltransferase (Homo sapiens) (UniProt P11086). Particulars: purified enzyme, MTase-Glo SAH luminescence; measured here: PNMT inhibition; at 40 µM; stronger effect = lower value. The procedure, abridged:
as §1

Among all 25,000 compounds or so, about 970 (3.9%) were called active. Not shown: some 8% with an inconclusive outcome. How the calls were made is not given here. The list comes from a sample in which actives are over-represented; it also holds similar structures and randomly drawn compounds.
On the % scale 0 is the no-effect control and ±100 the full control effect.

Catechol O-methyltransferase (Homo sapiens), sequence (P21964 whole entry, looked up): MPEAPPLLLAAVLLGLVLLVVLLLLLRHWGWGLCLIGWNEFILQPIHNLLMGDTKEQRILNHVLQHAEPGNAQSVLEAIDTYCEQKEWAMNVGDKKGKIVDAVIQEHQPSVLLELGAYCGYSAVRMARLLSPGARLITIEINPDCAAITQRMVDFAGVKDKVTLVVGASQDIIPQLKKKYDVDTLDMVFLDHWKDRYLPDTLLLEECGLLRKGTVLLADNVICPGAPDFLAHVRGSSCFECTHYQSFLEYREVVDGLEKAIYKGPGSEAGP
Histamine N-methyltransferase (Homo sapiens), sequence (P50135 whole entry, looked up): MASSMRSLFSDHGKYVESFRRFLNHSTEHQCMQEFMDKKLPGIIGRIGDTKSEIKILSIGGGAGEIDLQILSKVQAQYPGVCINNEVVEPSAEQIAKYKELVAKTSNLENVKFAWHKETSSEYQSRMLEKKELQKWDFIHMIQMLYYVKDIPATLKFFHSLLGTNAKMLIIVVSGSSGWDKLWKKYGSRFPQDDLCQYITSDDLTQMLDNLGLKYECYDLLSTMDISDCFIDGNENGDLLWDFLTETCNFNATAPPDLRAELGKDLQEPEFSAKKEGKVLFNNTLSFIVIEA
Phenylethanolamine N-methyltransferase (Homo sapiens), sequence (P11086 whole entry, looked up): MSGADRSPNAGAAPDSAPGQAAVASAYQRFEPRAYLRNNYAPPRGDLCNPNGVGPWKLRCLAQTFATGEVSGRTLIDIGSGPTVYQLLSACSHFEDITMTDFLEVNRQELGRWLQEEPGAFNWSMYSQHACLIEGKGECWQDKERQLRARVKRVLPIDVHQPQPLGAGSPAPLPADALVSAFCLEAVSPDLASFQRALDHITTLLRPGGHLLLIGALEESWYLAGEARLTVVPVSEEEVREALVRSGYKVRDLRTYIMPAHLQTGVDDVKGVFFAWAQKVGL
Nicotinamide N-methyltransferase (Homo sapiens), sequence (P40261 whole entry, looked up): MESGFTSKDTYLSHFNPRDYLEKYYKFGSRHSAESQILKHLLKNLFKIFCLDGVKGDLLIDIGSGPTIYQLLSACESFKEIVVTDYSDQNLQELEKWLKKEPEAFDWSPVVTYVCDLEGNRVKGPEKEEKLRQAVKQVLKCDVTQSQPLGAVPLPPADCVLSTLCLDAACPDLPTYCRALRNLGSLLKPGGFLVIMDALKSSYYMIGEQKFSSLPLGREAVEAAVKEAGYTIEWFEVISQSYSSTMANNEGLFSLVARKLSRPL
Glycine N-methyltransferase (Homo sapiens), sequence (Q14749 whole entry, looked up): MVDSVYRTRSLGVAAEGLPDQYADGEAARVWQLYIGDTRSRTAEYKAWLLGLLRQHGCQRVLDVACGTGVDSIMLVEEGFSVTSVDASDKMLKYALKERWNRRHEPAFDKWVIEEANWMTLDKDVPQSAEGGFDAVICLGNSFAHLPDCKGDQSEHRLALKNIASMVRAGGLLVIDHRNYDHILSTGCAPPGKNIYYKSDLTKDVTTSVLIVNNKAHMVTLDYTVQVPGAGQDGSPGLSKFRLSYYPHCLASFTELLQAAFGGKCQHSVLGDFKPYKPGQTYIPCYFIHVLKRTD

In the case of `Cn1c(=O)c2ccc(C(=O)NC3CCCCC3)cc2n2c(SCc3cccc(Cl)c3)nnc12`, the activity change, negative = inhibition in experiment [1] is 2.97% (inactive); in experiment [2], 2.72%; in experiment [3], 0.691%; in experiment [4], 2.66%; in experiment [5] it was 1.84%; in experiment [6], 5.9%.

On to `CC1=C[C@@H](CNS(=O)(=O)c2cccc(C#N)c2)[C@H](C(C)C)C[C@H]1CC(=O)N(C)Cc1cccnc1`, for which the activity change, negative = inhibition in experiment [1] is -5.31% (inactive); in experiment [2], -4.49%; in experiment [3], -3.45%; in experiment [4] it was -4.55%; in experiment [5], -23.9%; in experiment [6] it was -6.65%.

`Cc1cc(Nc2cc(N3CCN(C)CC3)nc(Sc3ccc(NC(=O)C4CC4)cc3)n2)n[nH]1`: the activity change, negative = inhibition in experiment [1] was -3.15% (active); in experiment [2], -71.8%; in experiment [3], 5.06%; in experiment [4] it was -13.3%; in experiment [5], -11.1%; in experiment [6], -0.531%.

With `COc1ccc(-c2nc3ccncc3[nH]2)cc1`, the activity change, negative = inhibition in experiment [1] is -149% (active); in experiment [2], -99.2%; in experiment [3] it was -103%; in experiment [4], -91.6%; in experiment [5] it was -110%; in experiment [6], -145%.

Turning to `CCOc1ccc(CNC(=O)c2cc3n(n2)CC(C)(C(=O)NCc2ccc(F)cc2)N(C)C3=O)cc1OC` (stereo not given), the activity change, negative = inhibition in experiment [1] was 1.84% (inactive); in experiment [2], 2.33%; in experiment [3] it was -5.76%; in experiment [4], -2.91%; in experiment [5], 3.94%; in experiment [6], 6.92%.

Turning to `CCCNC(=O)Cn1ccc2cc(S(=O)(=O)N3CCCCC3)ccc21`, the activity change, negative = inhibition in experiment [1] was 4.84% (inactive); in experiment [2], 9.68%; in experiment [3], 1.89%; in experiment [4] it was 7.8%; in experiment [5], 9.14%; in experiment [6], 4.01%.

Take `CC1(C=O)CC[C@]2(C(=O)O[C@@H]3O[C@H](CO)[C@@H](O)[C@H](O)[C@H]3O)CC[C@]3(C)C(=CCC4[C@@]5(C)C[C@H](O)[C@H](O[C@@H]6OC[C@@H](O)[C@H](O)[C@H]6O)[C@@](C)(CO)C5CC[C@]43C)C2C1` (stereo not given in full): the activity change, negative = inhibition in experiment [1] was -12.2% (inactive); in experiment [2], -0.721%; in experiment [3], -3.55%; in experiment [4] it was -5.71%; in experiment [5], -15.1%; in experiment [6] it was 2.58%.

Regarding `O=C(CCc1nnc2n(Cc3ccc(Cl)cc3)c(=O)c3ccccc3n12)N1CCN(Cc2ccccc2)CC1`, the activity change, negative = inhibition was -0.522% (inactive) in experiment [1]; -14.1% in experiment [2]; 0.869% in experiment [3]; -6.5% in experiment [4]; -18.2% in experiment [5]; -7.88% in experiment [6].

On to `CCC[C@H]1CN(C(=O)c2ccc3c(c2)NC(=O)CN3)C[C@@H]1N`, for which the activity change, negative = inhibition in experiment [1] is -3.16% (inactive); in experiment [2], -3.38%; in experiment [3] it was -8.81%; in experiment [4], -2.88%; in experiment [5] it was -6.82%; in experiment [6] it was -2.87%.

Regarding `O=C(CCn1ccc2cc(S(=O)(=O)N3CCCC3)ccc21)NCc1cccc(Cl)c1`, the activity change, negative = inhibition in experiment [1] was -5.13% (inactive); in experiment [2], -5.66%; in experiment [3], 0%; in experiment [4], -0.957%; in experiment [5] it was -15.3%; in experiment [6] it was -7.6%.

In the case of `FC(F)(F)c1cccc(C2=NOC3(CCCN(CC4CCCCC4)C3)C2)c1` (stereo not given), the activity change, negative = inhibition in experiment [1] is -1.26% (inactive); in experiment [2], -2.05%; in experiment [3], 2.98%; in experiment [4], 1.38%; in experiment [5] it was -6.62%; in experiment [6] it was 6.26%.

For `COC(=O)[C@]12C(=O)C(C)=C(O)[C@@]1(C)C(C)=CC1[C@@]34CC[C@@H](OC(C)=O)C(C)(C)C3[C@H](C[C@]12C)OC4=O` (stereo not given in full), the activity change, negative = inhibition in experiment [1] was 5.51% (inactive); in experiment [2], 0%; in experiment [3], 3.85%; in experiment [4] it was 9.8%; in experiment [5] it was -6.73%; in experiment [6], 3.04%.

`CC1CCCC(NC(=O)C2(C)Cn3c(cc4sccc43)C(=O)N2c2ccc(Cl)cc2)C1C` (stereo not given): the activity change, negative = inhibition in experiment [1] was -1.19% (inactive); in experiment [2] it was -1.5%; in experiment [3] it was 2.58%; in experiment [4], -0.753%; in experiment [5], 2.89%; in experiment [6] it was -5.61%.

For the compound `Cc1cccc(-c2nnn3c2nc(N2CCC(C)CC2)c2ccccc23)c1`, the activity change, negative = inhibition in experiment [1] is -0.09% (inactive); in experiment [2], -5.45%; in experiment [3], 0.818%; in experiment [4] it was 1.53%; in experiment [5], -1.89%; in experiment [6], -5.11%.

`CC1CC(O)/C=C/C(O)/C=C\C(=O)O1` (stereo not given): the activity change, negative = inhibition was -1.4% (inactive) in experiment [1]; 0.769% in experiment [2]; 10.1% in experiment [3]; 9.33% in experiment [4]; -2.16% in experiment [5]; 5.9% in experiment [6].

`COc1ccccc1CCN1C(=O)c2ccc(-c3ccco3)n2CC1(C)C(=O)NC1CCCCCC1` (stereo not given): the activity change, negative = inhibition in experiment [1] was -0.859% (inactive); in experiment [2] it was -4.07%; in experiment [3], 0%; in experiment [4], -1.27%; in experiment [5], -3.86%; in experiment [6] it was -2.83%.

Regarding `CCC(=O)N1Cc2ccccc2OC2(CCN(C(C)C)CC2)C1`, the activity change, negative = inhibition in experiment [1] is -1.54% (inactive); in experiment [2] it was -3.35%; in experiment [3], -0.819%; in experiment [4] it was 0.171%; in experiment [5], -3.98%; in experiment [6], -4.26%.

As for `CN1C(=O)c2cc(C(=O)N3CCN(Cc4ccccc4)CC3)nn2CC1(C)C(=O)NCc1ccccc1` (stereo not given), the activity change, negative = inhibition is 1.23% (inactive) in experiment [1]; 5.09% in experiment [2]; 0.749% in experiment [3]; 4.84% in experiment [4]; 6.08% in experiment [5]; -8.04% in experiment [6].

Turning to `CC1(C)CC[C@]2(C(=O)O[C@@H]3O[C@H](CO)[C@@H](O)[C@H](O)[C@H]3O)CC[C@]3(C)C(=CCC4[C@@]5(C)CC[C@H](O[C@@H]6O[C@H](C(=O)O)[C@@H](O)[C@H](O)[C@H]6OC6OC(CO)C(O)C(O)C6O)C(C)(C)C5CC[C@]43C)[C@@H]2C1` (stereo not given in full), the activity change, negative = inhibition is -21.1% (inactive) in experiment [1]; 2.46% in experiment [2]; 8.94% in experiment [3]; 8.45% in experiment [4]; -9.17% in experiment [5]; 7.25% in experiment [6].

On to `CCCn1c(=O)c2cc(Cl)ccc2n2c(SCC(=O)Nc3ccc(Cl)cc3)nnc12`, for which the activity change, negative = inhibition in experiment [1] is -0.206% (inactive); in experiment [2], -6.08%; in experiment [3], 4.35%; in experiment [4] it was 1.24%; in experiment [5], -3.29%; in experiment [6] it was 1.76%.

As to `CC1(C)CCC(C)(C)c2cc3c(cc21)Sc1ccccc1N=C3c1ccc(C(=O)O)cc1`, the activity change, negative = inhibition is 9.33% (inactive) in experiment [1]; 1.76% in experiment [2]; 4.41% in experiment [3]; 11.6% in experiment [4]; -26.9% in experiment [5]; 3.91% in experiment [6].

As for `Cc1cc2c(cc3n2CC(C)(C(=O)NC2CCCCC2)N(C2CCCCCC2)C3=O)o1` (stereo not given), the activity change, negative = inhibition in experiment [1] is 3.65% (inactive); in experiment [2], 2.96%; in experiment [3], 9.51%; in experiment [4], 3.49%; in experiment [5], -0.25%; in experiment [6], -2.76%.

Turning to `CCN1CCN(C(=O)Cn2nc(C)c3sc(-c4ccccc4)nc3c2=O)CC1`, the activity change, negative = inhibition in experiment [1] is -3.83% (inactive); in experiment [2], -9.13%; in experiment [3] it was -4.75%; in experiment [4], -2.34%; in experiment [5], -11.6%; in experiment [6], -11%.

In the case of `CCC(CC)C(=O)NC[C@H]1O[C@@H](CC(=O)N2CCC(C)CC2)[C@H](O)[C@@H]1O`, the activity change, negative = inhibition is 0.159% (inactive) in experiment [1]; -5.41% in experiment [2]; -3.2% in experiment [3]; 0.02% in experiment [4]; -4.29% in experiment [5]; -0.431% in experiment [6].

Turning to `CCNC(=O)C#Cc1ccc2c(C(=Nc3ccc(CN(C)C)cc3)c3ccccc3)c(O)[nH]c2c1`, the activity change, negative = inhibition in experiment [1] was -18.4% (active); in experiment [2] it was -35.9%; in experiment [3], -5.11%; in experiment [4] it was -64.7%; in experiment [5], -34.2%; in experiment [6], -13.1%.
